From PubChem BioAssay
EP2 antag: blocks the human prostaglandin E2 receptor EP2 | inhibition, % at 25 µM | 260,000 compounds, 0.52% hits | C6 glioma cells expressing human EP2, cAMP TR-FRET; cells stimulated with saturating PGE2 | AID 1422 | P43116;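 active means percent inhibition above 40 after rounding to a whole number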;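 further: rat C6 glioma host cells with rolipram phosphodiesterase inhibitor present; the protocol text gives 20 µM as final concentration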
CHT inh: inhibits the human high affinity choline transporter | Q9GZV3 | CHT-expressing cells, membrane potential dye, choline response; stronger effect = lower value | B-score at 10 µM | 310,000 compounds, 0.86% hits | AID 488975;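 active means B-score over 3 SD under the library average, and starting fluorescence ratio not unusually high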;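 further: choline stimulus applied at its EC90 after an EC20 pre-addition; B-score computed on integrated fluorescence ratio after choline addition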
Target sequence (Q9GZV3 whole entry, looked up): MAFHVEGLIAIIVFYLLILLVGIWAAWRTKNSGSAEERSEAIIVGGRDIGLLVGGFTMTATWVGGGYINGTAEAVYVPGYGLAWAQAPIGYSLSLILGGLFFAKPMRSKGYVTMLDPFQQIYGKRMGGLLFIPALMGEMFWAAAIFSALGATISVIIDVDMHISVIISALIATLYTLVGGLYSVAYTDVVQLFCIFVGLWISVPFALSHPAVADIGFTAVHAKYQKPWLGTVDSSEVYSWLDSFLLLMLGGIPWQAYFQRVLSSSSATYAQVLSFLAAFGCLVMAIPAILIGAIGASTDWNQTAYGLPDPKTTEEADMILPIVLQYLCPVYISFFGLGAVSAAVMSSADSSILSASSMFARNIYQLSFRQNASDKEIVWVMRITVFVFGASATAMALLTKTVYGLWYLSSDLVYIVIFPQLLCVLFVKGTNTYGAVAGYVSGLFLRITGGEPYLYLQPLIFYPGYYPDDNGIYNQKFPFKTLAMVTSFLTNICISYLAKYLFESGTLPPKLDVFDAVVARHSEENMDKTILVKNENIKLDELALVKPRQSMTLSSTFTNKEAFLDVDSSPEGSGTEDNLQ
EP2 mod: EP2 receptor (human) modulation; EP2-expressing cells, cAMP HTRF FRET, PGE2 co-stimulation; induction, % at 25 µM; 260,000 compounds, 0.83% hits;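 active means compounds whose cAMP rise, as percent of the full-agonist control response, exceeds 60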;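 further: rat C6 glioma line stably carrying human EP2 under a CMV promoter; the protocol text gives 20 µM as final concentration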
CHT allo act: allosteric activators of human choline transporter CHT; Q9GZV3; CHT-expressing cells, membrane potential dye, choline EC20; stronger effect = higher value; LV-AA mutant CHT in HEK293 cells; B-score at 10 µM; 310,000 compounds, 0.49% hits;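 active means initial fluorescence not abnormally high and integrated response B-score, plate-corrected, over 3 SD above library mean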
CHT block conf: confirmation of human choline transporter CHT inhibitors; shares compounds with CHT inh; CHT activity remaining % of control (stronger effect = lower value), % at 10 µM; 2,400 compounds, 70% hits; CHT-expressing cells, choline membrane potential dye; LV-to-AA substituted CHT, HEK293 cells;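 active means choline transporter activity left, mean of duplicates at 10 µM, below buffer-only control mean minus 3 SD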;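 further: depolarization triggered by choline at its EC90 following an EC20 pre-addition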
HEK293 CHT ctr: counter-screen for CHT inhibitors: effect in parental HEK293 cells. membrane potential ratio readout (active if shifted either direction beyond buffer ±3SD; no single direction) at 10 µM. shares compounds with CHT inh. membrane potential dye, choline response; active = decrease or increase beyond buffer ±3SD. 2,400 compounds, 4% hits. AID 493222;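 further: parental cells lack the transporter so any hit is non-specific; ratio is peak minus trough fluorescence over baseline after EC90 choline challenge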
Each line names hits and unclear results; the compound was inactive in the other large screens (follow-up assays come after a bar, where shown). Most compounds without a hit are left out; they make up all but 2% or so of the library.

Cc1c(NC(=O)CSc2nnc(C(C)Oc3ccc(Cl)cc3)n2-c2ccccc2)c(=O)n(-c2ccccc2)n1C (stereo unspecified)	CHT inh -10 | CHT block conf 22% | HEK293 CHT ctr inactive
COC(=O)CC[C@@H](C)[C@H]1CC[C@H]2[C@@H]3CC[C@H]4C[C@@H]5CC[C@@]4(C)[C@]3(O5)[C@H](Br)[C@@H](Br)[C@]12C	none (no result: CHT inh, CHT allo act)
CCn1cc(C(=O)NCCc2nc(-c3ccncc3)n[nH]2)cn1	none (no result: EP2 antag, CHT inh, CHT allo act)
Cc1ccc(NC(=O)c2ccc(CN3CC(=O)N4CCCCC4C3=O)cc2)c(C)c1 (stereo unspecified)	CHT inh -5.49 (no result: EP2 antag, EP2 mod) | CHT block conf 9.5% | HEK293 CHT ctr inactive
CCNC(=O)C1CCN(c2ccc(S(=O)(=O)N3CCCC3)cc2)CC1	none (no result: CHT inh, CHT allo act)
CC1CCN(S(=O)(=O)c2ccc3c(c2)N(CC(=O)NCCCN2C(C)CCCC2C)C(=O)CO3)CC1 (stereo unspecified)	CHT inh -7.4 (no result: EP2 antag, EP2 mod) | CHT block conf 34% | HEK293 CHT ctr inactive
COc1ccc(C(=O)N=c2sc3ccccc3n2C)cc1OC	none
O=C(COc1ccccc1)Nc1c(C(=O)N2CCC(N3CCCCC3)CC2)oc2ccccc12	CHT inh -7.5 (no result: EP2 antag, EP2 mod) | CHT block conf 37% | HEK293 CHT ctr 3.7
O=C(c1ccncc1)N1C2CCC1CC(c1ccc(F)cc1)C2 (stereo unspecified)	none (no result: EP2 antag, CHT inh, CHT allo act)
C=CCc1cccc(O)c1/C=N/c1sc2c(c1C(N)=O)CCCC2	none (no result: CHT inh, CHT allo act)
CCC[N+]1(CC#CCC2(O)c3ccccc3-c3ccccc32)CCC(c2ccccc2)C1 (stereo unspecified)	none (no result: CHT inh, CHT allo act)
CCSc1cc(N2CCCC2)nc(-c2ccccc2Cl)n1	none
O=c1[nH]c(SCCc2ccccc2)nc2sc3c(c12)CCCC3	none (no result: CHT inh, CHT allo act)
O=S(=O)(Nc1nc(-c2ccccc2)cs1)c1cccc(C(F)(F)F)c1	CHT inh -7.7 (no result: EP2 antag, EP2 mod) | CHT block conf 51% | HEK293 CHT ctr inactive
CCCNC(=O)c1ccc(COc2ccc(C)cc2)o1	CHT inh -5 (no result: EP2 antag, EP2 mod) | CHT block conf 52% | HEK293 CHT ctr inactive
CC1CCCCN1CCNC(=O)CN1C(=O)CSc2ccc(S(=O)(=O)N3CCCCC3)cc21 (stereo unspecified)	CHT inh -6.7 (no result: EP2 antag, EP2 mod) | CHT block conf 45% | HEK293 CHT ctr inactive
CCCC1=NN2C(=N)/C(=C\c3cc(C)n(Cc4ccccc4)c3C)C(=O)N=C2S1	none
O=C(Cn1ncc2c3ccccc3n(Cc3ccccc3)c2c1=O)NCCN1CCOCC1	CHT inh -15 (no result: EP2 antag, EP2 mod) | CHT block conf 6.6% | HEK293 CHT ctr inactive
Cc1ncc(-c2ccncc2)c(C2CCN(C(=O)c3ccc4nc(C)c(C)nc4c3)CC2)n1	none (no result: EP2 antag, CHT inh, CHT allo act)
O=C1C(=O)N(CCOCCO)C(c2cccnc2)/C1=C(/O)c1ccc(F)cc1 (stereo unspecified)	none (no result: CHT inh, CHT allo act)
CC(C)(Oc1ccc(Cl)cc1)C(=O)Nc1ncc([N+](=O)[O-])s1	none (no result: CHT inh, CHT allo act)
C[C@H](NC(=O)OC(C)(C)C)c1nnc(SCC(=O)c2ccc(Cl)cc2)o1	CHT inh -5.29 | CHT block conf 68.8% | HEK293 CHT ctr inactive
COc1cccc(CN(C)C(=O)c2cc(COc3ccc4ncccc4c3)on2)c1	CHT inh -6.05 | CHT block conf inactive | HEK293 CHT ctr inactive
CCc1ccc(NCc2nc(-c3ccccc3)no2)cc1	CHT inh -5.7 | CHT block conf 58% | HEK293 CHT ctr inactive
CCOC(=O)c1c(NC(=O)CSc2ncn[nH]2)sc(C(=O)N(C)C)c1C	none (no result: EP2 antag, EP2 mod)
CCCc1cc(C(=O)NNC(=S)NCc2ccccc2)cs1	CHT inh -8.2 | CHT block conf 54.3% | HEK293 CHT ctr inactive
O=C(Nc1cc(S(=O)(=O)N2CCCCC2)ccc1O)c1ccccc1NS(=O)(=O)c1ccc(F)c(F)c1	CHT inh -9.4 | CHT block conf 28% | HEK293 CHT ctr inactive
Cn1cc([N+](=O)[O-])c(C(=O)N/N=C/c2cc3c(cc2Br)OCO3)n1	CHT inh -9.1 | CHT block conf inactive | HEK293 CHT ctr inactive
CC(C)(C)S(=O)(=O)/C(C#N)=N/Nc1ccc(C#N)cc1	none | CHT block conf 55% | HEK293 CHT ctr inactive
Cc1cc(NCCc2ccccc2F)n2ncnc2n1	none
Cc1cccc(-c2nc(CN3CCCC(C(=O)NC4CCCCC4)C3)c(C)o2)c1 (stereo unspecified)	CHT inh -5.75 | CHT block conf inactive | HEK293 CHT ctr inactive
Cc1cc(F)ccc1S(=O)(=O)Nc1ccc2oc(=O)sc2c1	none (no result: CHT inh, CHT allo act)
CN1CCN(Cc2ccc(Sc3ccc(Cl)cc3)c([N+](=O)[O-])c2)CC1	CHT inh -5.1 | CHT block conf 61% | HEK293 CHT ctr inactive
COc1cc(C=O)ccc1OCCOCCOc1ccccc1Cl	CHT inh -5.56 (no result: EP2 antag) | CHT block conf 63.4% | HEK293 CHT ctr inactive
Cc1ncc2c(n1)-c1cc(F)ccc1SC2	none (no result: EP2 antag, EP2 mod)
O=C(O)c1cc([N+](=O)[O-])ccc1NCc1ccccc1Cl	CHT inh -5.6 | CHT block conf inactive | HEK293 CHT ctr inactive
O=C(CSc1n[nH]c(-c2ccccc2)n1)Nc1ncc(Br)cc1Br	CHT inh -6.53 | CHT block conf 56.7% | HEK293 CHT ctr inactive
CCN1CCN(c2cc(C)c3cc(NC(=O)c4cccc(OC)c4)ccc3n2)CC1	none
CC(=O)Nc1ccc(NC(=O)c2ccc(COc3ccc(C)cc3)o2)cc1	none (no result: EP2 antag, EP2 mod)
Cc1cc(C)cc(NS(=O)(=O)c2cnc(Cl)c(Cl)c2)c1	CHT inh -8.01 | CHT block conf 52.0% | HEK293 CHT ctr inactive
COC(=O)c1c(N)sc(C(=O)Nc2ccc(C)c(Cl)c2)c1C	none (no result: CHT inh, CHT allo act)
CCC1=NN2C(=N)/C(=C\c3ccc(SCc4ccco4)o3)C(=O)N=C2S1	CHT inh -5.3 | CHT block conf inactive | HEK293 CHT ctr inactive
CC(=O)Nc1ccc(NC(=O)C2CCN(c3ncccn3)CC2)cc1	none (no result: CHT inh, CHT allo act)
O=C(C1CCCN1S(=O)(=O)c1cccc2nsnc12)N1CCCCC1 (stereo unspecified)	CHT inh -9.82 | CHT block conf inactive | HEK293 CHT ctr inactive
CCCCNS(=O)(=O)c1ccc2nc(SCC(=O)c3ccccc3OC)[nH]c2c1	CHT inh -9.7 | CHT block conf 50% | HEK293 CHT ctr inactive
OC(C#CCCN1CCCCC1)(c1ccccc1)c1ccccc1	none
CCOC(=O)C(C)Sc1nnc(NC(=O)c2cccc([N+](=O)[O-])c2C)s1 (stereo unspecified)	CHT inh -5.2 | CHT block conf 52% | HEK293 CHT ctr inactive
Cc1ccc(Oc2nnc(-c3ccccc3)c3ccccc23)cc1	none
Cc1ccc(C(C)NC(=O)C2CCCO2)cc1C (stereo unspecified)	none
CCCCCCCCCCCCN1[C@@H](CC(=O)O)c2cc(C(F)(F)F)ccc2S1(=O)=O	CHT inh -7.3 (no result: EP2 mod) | CHT block conf 44% | HEK293 CHT ctr inactive
O=C(CN1C(=O)c2ccccc2C1=O)c1ccccc1	none
CCOc1cc(C2Nc3cc(C)c(C)cc3NC3=C2C(=O)CC(C)(C)C3)ccc1O (stereo unspecified)	none (no result: CHT inh, CHT allo act)
CCCCCCNC(=O)c1cccc(-c2ccc(C)c3ccccc23)n1	CHT inh -12 | CHT block conf inactive | HEK293 CHT ctr inactive
CCOC(=O)CSc1ccc2ccccc2n1	none
